Screening results (PubChem BioAssay)
TDP1 cell CPT: growth inhibition of DT40 Tdp1-/-;hTDP1 cells with camptothecin (screen for TDP1 inhibitors). chicken DT40 Tdp1-/-;hTDP1 cells + 20 nM CPT, ATP luminescence, 48 h. Potency, µM (highest dose often 46.2 µM), for the others: at the top dose activity change, negative = growth inhibition, most hits filed as inhibitors. 12% of 420,000 active. AID 686979; note: % is set by controls: 0 for no effect and ±100 for the full control effect; nearly all actives have a fitted effect of over 55% in size
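Cell growth measured by CellTiter-Glo luminescence after a minimum 48 h, 37 C compound exposure with 20 nM CPT in Tdp1-knockout DT40 cells stably expressing hTDP1, seeded 400/well; qHTS titration format.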
ClpP mod: qHTS Assay for Activators of ClpP; ATP-dependent Clp protease proteolytic subunit (Bacillus subtilis (strain 168)), P80244; purified B. subtilis ClpP, FRET peptide cleavage, 20 min; Potency, µM (highest dose often 57.5 µM), without a hit: at the highest dose activity change, negative = active; 1.9% of 340,000 active; AID 651965, 2013; active = well fitted falling curve with a large enough effect; inconclusive = small, poorly fitted or top-dose-only effect; inactive = no such curve, though single readings can be large or run the other way; note: the source files actives as falling curves though it sought activators and does not explain the sign; nearly all actives have a fitted effect of over 65% in size
Target sequence (P80244 whole entry, looked up): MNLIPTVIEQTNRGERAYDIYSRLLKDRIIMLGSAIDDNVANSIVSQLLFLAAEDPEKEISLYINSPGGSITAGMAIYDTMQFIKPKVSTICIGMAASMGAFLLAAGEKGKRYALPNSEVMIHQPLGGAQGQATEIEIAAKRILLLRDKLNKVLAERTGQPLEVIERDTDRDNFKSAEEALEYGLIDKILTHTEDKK
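Buffer: 100 mM Tris/HCl pH8, 100 mM KCl, 0.05% low protease BSA, 2.5% glycerol, 0.01% Tween-20. ClpP 10 microg/mL final; 20 min RT; delta FRET normalized to ADEP and DMSO controls.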
TDP1 block: inhibitors of human tyrosyl-DNA phosphodiesterase TDP1; Potency, µM (highest dose often 130 µM), for the others: at the top dose activity change, negative = inhibition, usual class: inhibitors; 0.28% of 350,000 active; AID 485290; recombinant TDP1, AlphaScreen DNA substrate cleavage; Q9NUW8; note: % is set by controls: 0 for no effect and ±100 for the full control effect; nearly all actives have a fitted effect of over 40% in size
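E. coli-derived human Tdp1, 1 nM final. Cpd preinc 15 min RT; substrate 15 nM final, 5 min RT; AS bead mix 10 ug/ml final, 10 min RT. Signal loss = tyrosine-FITC cleavage. No-enzyme wells = max signal.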
TDP1 cell noCPT: qHTS for Inhibitors of human tyrosyl-DNA phosphodiesterase 1 (TDP1): qHTS in cells in absence of CPT; DT40 Tdp1-/- hTDP1 cells, no CPT, ATP luminescence, 48 h; Potency, µM (highest dose often 46.2 µM), without a hit: at the highest dose activity change, negative = growth inhibition, actives largely listed as inhibitors; 15% of 420,000 active; AID 686978, 2013; note: % is set by controls: 0 for no effect and ±100 for the full control effect; nearly all actives have a fitted effect of over 55% in size
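Readout: luminescence from CellTiter-Glo after 30 min in the dark at RT. Cells: DT40 Tdp1-/- with stable hTDP1, 400/well. Exposure: compounds alone, ≥48 hr, 37 °C.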
* marks the source's active call; other numbers are inactive results; ? = inconclusive; nt = no result shown; [ ] = remark or other dose. In the library only some 17% were active in any assay of this set; here they are far more common. Unless noted, calls come from the whole dose curve; as a rule, active = well fitted curve in the direction sought with a large enough effect; inconclusive = small, poorly fitted or top-dose-only effect, or another doubt; inactive = no such curve, though single readings can be large; an effect the other way counts as inactive or inconclusive. Potency is the fitted concentration of half-maximal effect.

SMILES | TDP1 cell CPT | ClpP mod | TDP1 block | TDP1 cell noCPT
O=C(OCc1ccccn1)C1CCN(C(=O)c2ccc(Cl)cc2)CC1 | 7.3% | nt | -6.3% | 3.0%
Cc1cccc(OCC(O)Cn2c(=N)n(Cc3ccccc3)c3ccccc32)c1 (stereo unspecified) | ? | -1.8% | 2.6% | 20.6µM*
Cc1nc(N2CCN(S(=O)(=O)c3ccccc3C#N)CC2)c2c(-c3cccs3)csc2n1 | ? | -1.4% | 0.0% | 20.6µM*
COc1ccc(NC(=O)N(C)C[C@H]2Oc3ccc(NS(=O)(=O)c4ccc(OC)cc4)cc3C(=O)N([C@H](C)CO)C[C@@H]2C)cc1 | 2.6% | -2.4% | 0.5% | 3.8%
N=c1n(Cc2ccc(Cl)cc2)c2ccccc2n1CC(O)COc1ccccc1 (stereo unspecified) | ? | nt | 3.7% | 8.2µM*
O=c1c2ccccc2nc(SCc2ccccc2)n1Cc1ccco1 | -23.1% | -16.2% | -5.1% | ?
COc1ccc(CN(C)C(=O)c2ccccc2Sc2ccccc2C#N)cc1OC | 16.4µM* | 0.1% | 4.6% | ?
Cc1ccc(-c2oc3ccccc3c(=O)c2O)cc1 | 25.9µM* | -11.2% | -2.1% | 16.4µM*
Cc1sc2ncnc(NCC(c3ccco3)N(C)C)c2c1C (stereo unspecified) | -20.9% | 0.0% | 3.9% | ?
OC[C@@H]1CN(Cc2ccc(-c3ccccc3)cc2)C[C@H](n2cnc3c(NCc4ccco4)ncnc32)O1 | 9.2µM* | 1.1% | nt | 9.2µM*
Cc1nc(NC(=O)COC(=O)c2cccs2)c(Cl)cc1Cl | -9.6% | -1.0% | 4.6% | -2.9%
CCCCNc1nc(Oc2ccc(OCC(N)=O)nn2)nc(N2CCOCC2)n1 | 2.7% | 1.5% | 4.7% | 2.3%
COc1ccc(NC(=O)c2ccco2)cc1NC(=O)C(C)(C)Oc1ccc(Cl)cc1 | 18.4µM* | -3.6% | 7.1% | ?
Cc1ccc(-c2c[n+](CC(=O)c3cccs3)c3n2CCC3)cc1 | 3.66µM* | nt | 7.1% | 3.26µM*
CCC(=O)Nc1nc2ccccc2n1Cc1ccc(C)cc1 | 11.6µM* | -0.7% | 6.6% | 10.3µM*
COc1ccc(-c2cn3c(n2)sc2cc(C(=O)NCc4ccccc4OC)ccc23)cc1 | -7.6% | ? | 1.3% | ?
COc1ccc(-c2nc(CS(=O)CC(=O)NCc3ccc(F)cc3)c(C)o2)cc1OC (stereo unspecified) | ? | 28.2µM* | -3.5% | ?
COc1ccc(Cl)cc1C(=O)NNC(=S)NC(=O)c1cc(-c2ccccc2)nc2ccccc12 | ? | -0.5% | 3.8% | ?
N#Cc1ccc(C23CC4(C2)[C@H](CN(Cc2ccc(-c5ccccc5)cc2)[C@@H]4c2ccccc2)C3c2ccc(C(F)(F)F)cc2)cc1 (stereo partly specified) | 16.4µM* | -3.1% | 5.1% | ?
COc1cc(/C=N/NC(=O)c2ccc(COc3cc(C)ccc3C(C)C)cc2)cc(OC)c1O | 16.4µM* | -9.3% | -4.7% | 13µM*
Cc1nc(N2CCN(S(=O)(=O)c3cccs3)CC2)c2c(-c3ccccc3)c(C)sc2n1 | ? | -1.8% | nt | 13µM*
CC(=O)c1ccc(NC(=O)NC2CC(=O)N(c3ccc4c(c3)OCCO4)C2)cc1 (stereo unspecified) | 6.1% | nt | -9.1% | -7.2%
O=C(NCCOc1nc(N2CCCCC2)nc(N2CCCCC2)n1)Nc1ccccc1 | ? | nt | 2.7% | 23.1µM*
CC(NC(=O)c1cccnc1)c1nnc2n1CCN(Cc1ccc(F)cc1F)CC2 (stereo unspecified) | 23.7%[9.04 µM] | nt | nt | -17.6%
Cc1cccc(C)c1OCCCn1c(CCNC(=O)C2CCCCC2)nc2ccccc21 | 14.6µM* | -3.3% | 3.2% | 18.4µM*
SMILES | TDP1 cell CPT | ClpP mod | TDP1 block | TDP1 cell noCPT
O=C(Cn1cc(Cl)c([N+](=O)[O-])n1)NCCC1=CCCCC1 | 5.8% | nt | nt | -17.4%
COc1cccc(CN2CCC2(C)C(=O)Nc2ccc(C)c(O)c2)c1F (stereo unspecified) | 11.6µM* | -2.9% | nt | 11.6µM*
Cc1ccc(CC(=O)NC2CCN(Cc3ccccc3)CC2)cc1 | -7.5% | 0.3% | 3.2% | -14.0%
O=c1cc(CCl)nc2sc3ccccc3n12 | ? | -2.5% | 50.1µM* | ?
COc1ccc(-c2cc(C(F)(F)F)nc(SCC(=O)NCc3ccco3)n2)cc1OC | ? | ? | 3.0%[56.1 µM] | ?
O=C(Nc1c2c(nn1-c1ccc(Cl)cc1)CS(=O)(=O)C2)c1cccc(Cl)c1 | 16.4µM* | -2.0% | 2.6% | 20.6µM*
CCOc1ccccc1N1CC(c2nc3ccccc3n2CCCOc2ccccc2)CC1=O (stereo unspecified) | -23.8% | -7.7% | 2.5% | ?
COc1ccc(CCN2C(=O)C(Oc3ccccc3C)C2c2ccc3c(c2)OCO3)cc1OC (stereo unspecified) | 13µM* | -1.6% | -3.9% | 16.4µM*
CCOc1ccc(NS(=O)(=O)c2ccc(C(=O)N3CCCCCC3)cc2)cc1 | 14.6µM* | 0.7% | nt | 18.4µM*
CCOC(=O)[C@]12CCCC=C1N(CCC1=CCCCC1)C(=O)[C@H](CC(=O)N1CCC(c3ccccc3)CC1)C2 | ? | 0.3% | nt | 14.6µM*
Cc1ccc2oc(-c3ccccc3)c(O)c(=O)c2c1 | ? | nt | 3.6% | ?
COc1ccc2[nH]cc(CCNc3ncncc3-c3ccccc3OC)c2c1 | -94.6% | nt | nt | ?
COc1ccc(NC(=O)c2ccco2)cc1NC(=O)C(C)Oc1ccc(Cl)cc1Cl (stereo unspecified) | 9.2µM* | -0.6% | 8.4% | 6.51µM*
COc1ccc(OC)c(CCNC(=O)CN2C(=O)COc3ccc(S(=O)(=O)N4CCOCC4)cc32)c1 | 3.3% | -0.9% | 4.6% | 0.8%
COc1cccc(CN2CCC2(C)C(=O)Nc2cccc(Oc3ccccc3)c2)c1F (stereo unspecified) | 10.3µM* | -6.0% | nt | 7.31µM*
CCCCN(Cc1ccccc1)S(=O)(=O)c1cc2c(cc1Br)CC(C)N2C(C)=O (stereo unspecified) | 18.4µM* | 1.7% | nt | 18.4µM*
Cc1ccc(-n2c(=O)[nH]c3c(C(N)=O)nc(CC(C)C)nc32)cc1 | -22.5% | 28.2µM* | 5.2% | -14.3%
O=C(NCCCN1CCCC1=O)Nc1ccc([N+](=O)[O-])cc1 | -1.1% | 0.2% | nt | 1.9%
CCn1nnc(NC(=O)COc2ccc([N+](=O)[O-])cc2)n1 | 9.1% | nt | nt | 3.6%
Cc1ccccc1S(=O)(=O)c1c(C)cc(-c2ccccc2)[nH]c1=O | -26.3% | ? | 0.0% | -18.2%
O=C(O)CNC(=O)/C(=C\c1ccco1)NC(=O)c1ccco1 | 18.1% | -5.2% | -2.8% | -16.3%
COc1ccc(-c2sc(Nc3ccccc3)n[n+]2C)c(C)c1C | 20.6µM* | -3.9% | nt | 20.6µM*
